Compound activity deposited in PubChem by National Center for Advancing Translational Sciences (NCATS).
G9a block: inhibitors of human histone lysine methyltransferase G9a. Q96KQ7. actives 8.8% (n = 350,000). Potency, µM (top dose mostly 102 µM), for the others: at the highest dose activity, negative = inhibition, most hits filed as inhibitors. G9a H3K9 monomethylation, AlphaScreen, 2 h; note: potency is the fitted concentration of half-maximal effect; nearly all actives have a fitted effect of over 75% in size
Target sequence (Q96KQ7 913-1193 limits assumed): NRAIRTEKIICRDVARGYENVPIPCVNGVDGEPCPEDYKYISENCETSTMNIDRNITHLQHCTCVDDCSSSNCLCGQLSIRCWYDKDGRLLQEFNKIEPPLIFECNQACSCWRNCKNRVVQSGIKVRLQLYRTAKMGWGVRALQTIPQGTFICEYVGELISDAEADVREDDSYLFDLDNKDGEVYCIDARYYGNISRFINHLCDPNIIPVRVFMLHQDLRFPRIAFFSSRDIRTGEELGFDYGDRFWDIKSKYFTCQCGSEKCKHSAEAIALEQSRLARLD
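Quantitative HTS format: methyltransferase activity on a biotin-tagged H3K9 peptide is measured by AlphaScreen, using a rabbit anti-monomethyl-H3K9 antibody with streptavidin donor and anti-IgG acceptor beads. Final levels are 20 nM enzyme, 500 nM peptide, 20 uM SAM; 2 h RT.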
Sfp inh: inhibitors of Bacillus subtilis Sfp phosphopantetheinyl transferase; actives 3.5% (n = 310,000); Potency, µM, inactives show largest response in the series, negative = inhibition, actives largely listed as inhibitors; AID 1490; Biochemical Sfp PPTase activity, qHTS;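 note: the enzyme is Sfp with the accession as filed and its product quenches rhodamine fluorescence; potency is the fitted concentration of half-maximal effect; 0% = enzyme reaction without inhibitor and -100% = no enzyme wells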
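After 15 min at room temperature with compound, 15 nM Sfp received 5 uM rhodamine-CoA plus 12.5 uM BHQ-2-ybbR (50 mM Hepes pH 7.6, 10 mM MgCl2). Rate came from the fluorescence difference over 30 min, ex 525/em 598 nm.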
PLK1 PBD block: PLK1 (human) polo-box domain binding inhibition; Plk1 PBD binding of FITC phosphopeptide, fluorescence polarization; Potency, µM, for the others: max response, negative = inhibition, hits mostly inhibitors; actives 2.8% (n = 360,000); AID 720504; note: potency is the fitted concentration of half-maximal effect; series mostly up to about 57 µM; nearly all actives have a fitted effect of over 65% in size
CCT modulator: changes cytosolic chaperonin activity; purified chaperonin ATPase assay, HTRF ADP detection, 30 min; AID 651819; activity change, % (test concentration not listed), hits read low; actives 0.3% (n = 360,000); in the data active = activity change below about -30%
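First, chaperonin was dispensed at 40 nM or 20 nM final depending on batch activity. Next, compounds were pinned at 76 uM and ATP added at 10 uM. After 30 min at 37 °C, ADP detection reagents ran 30 min at ambient temperature.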
VDR inhibitor: inhibitors of human vitamin D receptor; AID 504847; P11473; VDR-SRC2-3 peptide fluorescence polarization, 2 h; actives 0.93% (n = 400,000); Potency, µM, for inactives: max response, negative = inhibition, actives largely listed as inhibitors; note: potency is the fitted concentration of half-maximal effect
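After 23 nl compound addition and a short centrifugation, plates sat for 2 hours at ambient temperature; polarization of fluorescence then indicated loss of VDR binding to peptide SRC2-3.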
Mm-Cpn inhibitor: blocks the Methanococcus maripaludis chaperonin Mm-Cpn; Potency, µM (highest dose often 76.9 µM), for inactives: at the top dose activity, negative = inhibition, most hits filed as inhibitors; purified Mm-Cpn ATPase, ADP Transcreener TR-FRET; AID 504842; actives 0.031% (n = 330,000); note: potency is the fitted concentration of half-maximal effect; nearly all actives have a fitted effect of over 80% in size
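Eu-cryptate anti-ADP/ADP-d2 competition gives a ratio inversely related to ADP. Enzyme at 25 nM was pre-exposed to compound for 10 min, then given 10 uM ATP for 30 min, 37°C throughout.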
The depositor's hits bear a star; [ ] = dose if it differs, or a comment. A selection: hits, their analogues and other compounds. The true share with any hit is near 10%. Unless noted, calls come from the whole dose curve; as a rule, active = well fitted curve in the direction sought with a large enough effect; inconclusive = small, poorly fitted or top-dose-only effect, or another doubt; inactive = no such curve, though single readings can be large; an effect the other way counts as inactive or inconclusive. Unless noted, % is set by controls: 0 for no effect and ±100 for the full control effect.

For NNC(=O)[C@@H]1C[C@@H]1c1ccccc1 the results were G9a block 1%[59 µM], Sfp inh -2%, PLK1 PBD block -23%, CCT modulator 0, VDR inhibitor -7% and Mm-Cpn inhibitor 0%.
Cc1ccccc1C(=O)Nc1c(C(=O)N(CCN(C)C)Cc2ccco2)oc2ccccc12 was read as G9a block -14%, Sfp inh 16%, PLK1 PBD block -5%, CCT modulator 1, VDR inhibitor 1% and Mm-Cpn inhibitor -2%.
`O=C1S/C(=C\c2ccc(O)c([N+](=O)[O-])c2)C(=O)N1Cc1cccc([N+](=O)[O-])c1` gave G9a block inconclusive, Sfp inh -29%, PLK1 PBD block 24µM*, CCT modulator -2, VDR inhibitor -28% and Mm-Cpn inhibitor -2%.
For C#CCOCCOCCOCCNc1nc(N2CCN(C(=O)[C@H]([C@@H](C)O)n3cc(CCCCN)nn3)CC2)nc(N2CCN(C(=O)[C@H]([C@@H](C)CC)n3cc(CCCN=C(N)N)nn3)CC2)n1 the results were G9a block 50µM*, Sfp inh 0%, PLK1 PBD block -4%, CCT modulator 0, VDR inhibitor -9% and Mm-Cpn inhibitor -1%.
`O=C(O)COc1ccccc1/C=N/Nc1ccc(S(=O)(=O)N2CCOCC2)cc1[N+](=O)[O-]` gave G9a block 40µM*, Sfp inh -6%, PLK1 PBD block -14%, CCT modulator -3, VDR inhibitor -14% and Mm-Cpn inhibitor 0%.
`O=C(NCCN1CCCCCC1)c1ccc(CS(=O)(=O)c2ccc(Br)cc2)o1` gave G9a block inconclusive, Sfp inh -13%, PLK1 PBD block -15%, CCT modulator 2, VDR inhibitor -2% and Mm-Cpn inhibitor 0%.
For COc1cc(C=C2C(=O)OC(c3ccccc3)OC2=O)cc(Br)c1O (stereo not given) the results were G9a block inconclusive, Sfp inh 2%, PLK1 PBD block inconclusive, CCT modulator 1, VDR inhibitor -8% and Mm-Cpn inhibitor 1%.
For O=C(C=Cc1ccccc1Cl)c1ccccc1 the results were PLK1 PBD block -16%, CCT modulator -1 and VDR inhibitor 35µM*.
Screening COc1ccc(N2CCN(c3nc(Cl)nc(N4CCOCC4)n3)CC2)cc1 returned G9a block 7.9µM*, Sfp inh -9%, PLK1 PBD block -7%, CCT modulator -2, VDR inhibitor 10% and Mm-Cpn inhibitor -4%.
Screening COc1cccc(NC(=S)N/N=C2/CCCCc3ccccc32)c1 returned G9a block 40µM*, Sfp inh -6%, PLK1 PBD block -10%, CCT modulator 0, VDR inhibitor -5% and Mm-Cpn inhibitor 3%.
O=C(CCN1C(=O)/C(=C/c2ccc(Cl)cc2)SC1=S)Nc1cccc(C(=O)O)c1 was read as G9a block 45µM*, Sfp inh -1%, PLK1 PBD block inconclusive, CCT modulator 3, VDR inhibitor -10% and Mm-Cpn inhibitor inconclusive.
Screening O=C(OCc1cc(=O)n2nc(-c3cccs3)sc2n1)c1ccccc1 returned G9a block 32%[59 µM] and VDR inhibitor 8%.
For COc1cc(C2NC(=O)C(C#N)=C(S)N2c2ccc(C)cc2)ccc1OC(C)C (stereo not given) the results were G9a block inconclusive, Sfp inh inconclusive, PLK1 PBD block inconclusive, CCT modulator -1, VDR inhibitor 28µM* and Mm-Cpn inhibitor -2%.
`Cc1ccc(S(=O)(=O)N(C)CC(=O)N2CCN(C(=O)c3ccco3)CC2)cc1` gave G9a block 9%[59 µM], Sfp inh -13%, PLK1 PBD block 3%, CCT modulator 3, VDR inhibitor -2% and Mm-Cpn inhibitor 1%.
Screening Cc1ccc(-c2nc(CS(=O)(=O)CC(=O)NCCc3ccccc3)c(C)o2)cc1 returned G9a block -2%[59 µM] and VDR inhibitor -13%.
CC1(C)C(=O)C=CC(=O)C(C)(C)C(=O)C=CC(=O)C(C)(C)C2=CC=C(O2)C(C)(C)C(=O)C=CC1=O was read as PLK1 PBD block 6µM*, CCT modulator -4 and VDR inhibitor inconclusive.
O=C(Nc1ccc(S(=O)(=O)NC2=NCCCCC2)cc1)C1COc2ccccc2O1 (stereo not given) was read as G9a block -23%[12.7 µM], Sfp inh -1%, PLK1 PBD block -5%, CCT modulator 0, VDR inhibitor 2% and Mm-Cpn inhibitor 1%.
Screening O=C1c2ccccc2C(Nc2ccccc2)N1c1cccnc1 (stereo not given) returned G9a block 13%, Sfp inh 21%, PLK1 PBD block -12%, CCT modulator 1, VDR inhibitor 13% and Mm-Cpn inhibitor 1%.
`CCCCOC(=O)Nc1nc2ccc(OC)cc2s1` gave G9a block -14%[12.7 µM], Sfp inh -1%, PLK1 PBD block -5%, CCT modulator 1, VDR inhibitor 1% and Mm-Cpn inhibitor 2%.
`CCc1ccc(CNC(=O)c2ccc(CSc3nc4ccncc4n3Cc3ccccc3)cc2)cc1` gave G9a block inconclusive and VDR inhibitor 14%.
`CC(C(=O)Nc1ccccc1C(F)(F)F)n1nnc2sc3c(c2c1=O)CCCC3` (stereo not given) gave G9a block 14µM* and VDR inhibitor 7%.
`COc1ccc(NS(=O)(=O)c2ccc3[nH]c4c(c3c2)CCCCC4)cc1` gave G9a block inconclusive and VDR inhibitor 4%.
`Cc1cc(C)nc(Nc2ccc(N3CCCC3)cc2)n1` gave G9a block inconclusive, Sfp inh 79µM*, PLK1 PBD block -5%, CCT modulator -1, VDR inhibitor -19% and Mm-Cpn inhibitor -3%.
Screening Cc1sc2ccccc2[n+]1CC(=O)c1ccccc1 returned G9a block 10µM*, Sfp inh inconclusive, PLK1 PBD block 21µM*, CCT modulator -5, VDR inhibitor 28µM* and Mm-Cpn inhibitor -4%.
COc1ccc(-c2n[nH]c(=S)n2C2CCCCC2)cc1 was read as G9a block 2.5µM*, Sfp inh 14%, PLK1 PBD block -7%, CCT modulator 1, VDR inhibitor 1% and Mm-Cpn inhibitor -1%.
Screening COc1cccc(C2CC(c3ccccc3OC)n3ncnc3N2)c1 (stereo not given) returned G9a block inconclusive, Sfp inh 1%, PLK1 PBD block -4%, CCT modulator -6, VDR inhibitor -9% and Mm-Cpn inhibitor -2%.
Screening CC(=O)N1c2ccccc2CC1C(=O)N1CCN(c2ccccc2)CC1 (stereo not given) returned G9a block 20%[59 µM] and VDR inhibitor 7%.
Screening CCS(=O)(=O)N1CCC(C(=O)NCc2cccnc2)CC1 returned G9a block 1%, Sfp inh 32%, PLK1 PBD block -1%, CCT modulator -9, VDR inhibitor 11% and Mm-Cpn inhibitor -1%.
COc1cc(CN2CCCCCC2)cc(OC)c1OC was read as G9a block 32µM*, Sfp inh -11%, PLK1 PBD block -9%, CCT modulator 0, VDR inhibitor 5% and Mm-Cpn inhibitor -3%.
